# From PubChem BioAssay
# Rows were chosen to be rich in hits. Some 2.2% of all compounds tested hit in one or more screens of this group.
# TDP43 rescue = qHTS of TDP-43 Inhibitors; TDP-43 expressing yeast growth rescue, BacTiter-Glo, 24 h; Potency, µM (titrated, usually from 46.1 µM), inactives show at the top dose growth rescue (activation), hits mostly activators; 410,000 tested, 1.8% active; note: % of control where 0% means no effect; nearly all actives have a fitted effect of over 50% in size
#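 Luminescence from BacTiter-Glo reports growth of TDP-43-expressing yeast after 24 hr at 30 deg C with compound. Cells were raffinose-pregrown to mid-log, then seeded in galactose medium at OD600=0.02.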
# FUS yeast rescue = qHTS for Suppressors of FUS Proteinopathy: Primary screen using FUS-linked yeast assay. S. cerevisiae FUS-expressing, growth rescue, OD600, 24 h. AID 1347120, 2019. Potency, µM (highest dose often 76.6 µM), hits mostly activators. 390,000 tested, 0.24% active;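 note: plate controls were DMSO vehicle for no effect and reference control for full effect; nearly all actives have a fitted effect of over 55% in size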
#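 Yeast FUS proteinopathy model; galactose-induced FUS (2%), starting OD 0.005. Cpds in dilution series, 24hr, 30C, 99% humidity. Abs 600 nm growth. Pos ctrl CP55940 (top 92uM final); neg ctrl DMSO.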
# aSyn yeast inh = qHTS of alpha-syn Inhibitors | AID 652106, 2013 | 370,000 tested, 0.14% active | Yeast expressing alpha-synuclein, growth rescue, BacTiter-Glo, 24 h | Potency, µM (titrated, usually from 46.1 µM), without a hit: at the highest dose growth rescue (activation), usual class: activators; note: % of control where 0% means no effect; nearly all actives have a fitted effect of over 65% in size
#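 Rescue of yeast growth: cells expressing toxic alpha-synuclein, induced in galactose at OD600 0.02, incubated with compound 24 h at 30 C. ATP luminescence quantified growth; inhibitors of toxicity appear as activators.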
# Mito fusion yeast = qHTS Assay for Small Molecule Inhibitors of Mitochondrial Division or Activators of Mitochondrial Fusion | S. cerevisiae fusion-defective mutant growth rescue, CellTiterGlo 48 h | Potency, µM (titrated, usually from 46.1 µM), for the others: top-dose growth rescue (activation), usual class: activators | 320,000 tested, 0.23% active; note: % of control where 0% means no effect; nearly all actives have a fitted effect of over 45% in size
#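 Growth-rescue viability read-out: after 48 h at the non-permissive 37C in glycerol/ethanol YPEG, yeast mitochondrial fusion mutants are measured by CellTiterGlo luminescence; compounds (23 nl pinned per well) restoring growth score as division inhibitors or fusion activators.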
# Abeta yeast res = qHTS for compounds that reverse cellular toxicity of Amyloid beta (A-beta) peptide in yeast: Primary Screen. yeast expressing A-beta42, growth rescue, OD600, 48 h; response scale: 0% DMSO, 100% iron-clioquinol control. Potency, µM (highest dose often 46.1 µM), most hits filed as activators. 410,000 tested, 0.063% active. AID 1347071, 2019; note: nearly all actives have a fitted effect of over 55% in size
#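 Yeast growth medium received pinned compounds, then yeast cells expressing toxic A-beta were added; plates incubated at 30 C for 48 hr. Growth read as absorbance at 600 nm, normalized to DMSO and equimolar FeCl3 plus clioquinol controls.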
# The depositor's hits bear a star; i = inactive; ? = inconclusive; . = not tested or not shown; [ ] = dose if it differs, or a comment. Calls come from the whole dose curve; as a rule, active = well fitted curve in the direction sought with a large enough effect; inconclusive = small, poorly fitted or top-dose-only effect, or another doubt; inactive = no such curve, though single readings can be large; an effect the other way counts as inactive or inconclusive. Potency is the fitted concentration of half-maximal effect.
SMILES,TDP43 rescue,FUS yeast rescue,aSyn yeast inh,Mito fusion yeast,Abeta yeast res
CCOC(=O)/C(C#N)=C/c1c(OCC)n(CC)c2ccccc12,13µM*,.,9%,21%,i
O=C(NCc1cccs1)c1ccc(CSc2nc3ccncc3n2Cc2ccccc2F)cc1,-10%,i,.,.,i
COC(=O)c1sccc1NC(=O)Nc1ccccc1C,11µM*,i,-7%,2%,i
C[C@H]1[C@@H](OC(=O)NCc2cccs2)CC[C@@]23CCCN2C(=O)CCC[C@@H]13,.,i,.,.,.
NC(=O)NC[C@@H]1CC[C@@H](Cc2ccc(-c3ccccc3)cc2)O1,18%,i,1%,.,i
Cc1cc(Cl)ccc1OCC(=O)N(Cc1sccc1C)C1CCS(=O)(=O)C1 (stereo unspecified),27%,i,.,.,i
Cc1c(Cl)cccc1NC(=S)N=Nc1c(O)n(CN2CCOCC2)c2ccccc12,15%,i,1%,?,22µM*
COCCCNC(=O)Cc1c(C)c2c(cc(C)c3c(C(C)(C)C)coc32)oc1=O,4%,32µM*,-1%,?,i
COc1ccc(C)cc1NC(=O)c1cc2c(s1)-c1ccccc1SC2,9%,i,.,.,i
CCCOc1ccc(NC(=O)CC2C(=O)N(c3ccc(Cl)cc3)C(=O)N2CCc2ccncc2)cc1 (stereo unspecified),-9%,i,.,.,i
O=C(c1cccs1)n1cc(C(=S)N2CCOCC2)c2ccccc21,20µM*,i,.,11%,i
CC(C)(C)c1cc(NS(=O)(=O)c2ccc3c(c2)OCCO3)on1,13µM*,i,-2%,-6%,?
CCCCC(c1nnnn1CC1CCCO1)N1CCN(c2nc3ccccc3s2)CC1 (stereo unspecified),-4%,i,-3%,14µM*,i
CNC(=O)c1ccc(-c2sc3nc(N4CCOCC4)c4c(c3c2N)CCCC4)o1,22µM*,7.1µM*,-8%,6%,i
CC1=CC2=NC(=O)/C(=C\c3cccn3CCOc3cccc(C)c3)C(=N)N2O1,?,i,?,?,i
CCOC(=O)N1CCN(C(=O)C[C@@H]2C[C@@]3(C(=O)OCC)CCCC=C3N(Cc3ccc(Cl)cc3Cl)C2=O)CC1,?,?,4%,.,i
CCCCCCOc1ccc(C(=O)O)cc1C#N,22µM*,.,-17%,?,i
CCOC(=O)CC(NC(=O)CCc1c(C)nc2c(c1C)c(=O)n(C)c(=O)n2C)c1ccc(OCC)c(OC)c1 (stereo unspecified),6%,i,.,.,i
O=C(N/N=C/c1cc2c3c(c1O)CCCN3CCC2)c1ccccc1O,-35%,i,22µM*,?,i
COc1cccc(CNC(=O)c2ccc(Cl)c(S(=O)(=O)N3CCOCC3)c2)c1,17%,i,-4%,-1%,i
Cc1cc(C)nc(/N=c2/ssnc2Cl)c1,2.8µM*,.,-65%,-17%,i
Cc1ccc(C)c(N2CCN(C(=O)C(C)n3c(C)c4cnn(-c5ccccc5)c(=O)c4c3C)CC2)c1 (stereo unspecified),0%,i,.,.,i
CCn1nnc2cc(C(=O)Nc3cccc(C)c3C)ccc21,8%,i,.,.,i
O=C(CSc1nc2ccc(Nc3nc(N4CCOCC4)nc(N4CCOCC4)n3)cc2s1)Nc1ccccc1Cl,-10%,i,-10%,-1%,i
Cc1cc(=O)oc2cc(O)cc(O)c12,4%,i,-1%,.,i
Cc1cccc(N2CCN(C(=O)CS(=O)(=O)Cc3nc(-c4ccccc4F)oc3C)CC2C)c1 (stereo unspecified),19%,32µM*,9%,29%,i
O=C(Nc1nc(-c2cccs2)cs1)c1ccc(Cl)s1,3.5µM*,i,-34%,8%,i
O=S(=O)(N=C(NS(=O)(=O)c1ccc(Cl)cc1)c1ccccc1)c1ccc(Cl)cc1,11µM*,i,-2%,.,i
Clc1ccc(OCCOc2ccc(Br)nc2Br)c(Cl)c1,.,i,.,.,.
COc1ccccc1CNC(=O)COc1ccc(C)cc1,11µM*,i,23%,-5%,i
